Many of the other results were omitted from the sample, so hits are more common in it than they were.
mHTT-CaM PPI inh: disrupts binding of mutant huntingtin to calmodulin | P42858 | inhibition, % at 15 µM | AlphaScreen His-mHTT/GST-CaM binding, luminescence | 190,000 tested, 3.6% active
Pf apPOL block: Pf-apPOL DNA polymerase inhibition | Recombinant Pf-apPOL, molecular beacon fluorescence, 1.5 h | inhibition, % at 10 µM | AID 1794808 | 210,000 tested, 0.25% active
Each line names hits and unclear results; the compound was inactive in the other large screens; ! = not active in a repeat. Cut-off read from the data, not from the text of the source: active = inhibition above about 50%; inactive = the rest.

CC1C(=O)N(Cc2cn(Cc3ccco3)nn2)CCS(=O)(=O)N1Cc1ccc(-c2ccc(F)nc2)cc1 (stereo not drawn)	none
Cc1cccc(C2CCCN2C(=O)Cn2nc(C(F)(F)F)cc2C)c1 (stereo not drawn)	none
Oc1ccc(C2CC(c3ccccc3O)=NN2)cc1 (stereo not drawn)	mHTT-CaM PPI inh 96
O=C(Nc1ccccc1[N+](=O)[O-])c1ccc(Cl)c(S(=O)(=O)NC2CCCC2)c1	none
O=C1c2ccc(-c3nc4ccccc4o3)cc2C(=O)N1c1ccc([N+](=O)[O-])cc1	none
CC(C)CCNC(=O)N1CC2CCCN2c2ccccc21 (stereo not drawn)	mHTT-CaM PPI inh 56
Cn1c2c(c(=O)n(C)c1=O)C(c1ccc(Cl)c(Cl)c1)C1C(=O)c3ccccc3C1=N2 (stereo not drawn)	none
COc1ccc(NC(=O)C2CC(=O)N(CCc3c[nH]c4ccc(F)cc34)C2)c(OC)c1 (stereo not drawn)	none
CC(=O)N1CCC(c2cnn(-c3cccc(C)c3)c2)CC1	mHTT-CaM PPI inh 100
O=S(=O)(NCCCN1CCOCC1)c1ccc(I)cc1	none
O=C(Nc1ccc2c(c1)OCO2)C1CC(=O)N(CCc2c[nH]c3ccc(Cl)cc23)C1 (stereo not drawn)	mHTT-CaM PPI inh 82
Cc1cccc(NC2=C(N(C)C)C(=O)c3ccccc3C2=O)c1	none
COc1cccc(N2CC(NC(=O)Nc3cccnc3)CC2=O)c1 (stereo not drawn)	none
Cn1ncc(N2CCCC(C(=O)NCCCN3CCCc4ccccc43)C2)cc1=O (stereo not drawn)	mHTT-CaM PPI inh 74.8
Cc1[nH]c2c(c1C)C(=O)CC(C)(C)C2	mHTT-CaM PPI inh 68 (no result: Pf apPOL block)
Cc1nc(-c2cccnc2)nc2c1CCC(=O)N2CCCN(C)C	none
COc1cccc(N2CCN(C(=O)c3sc4cccc(F)c4c3OC)CC2)c1	none
CCOC(=O)C(C#N)=CN=C(NN=C(C)c1ccc(Cl)c(Cl)c1)SC	none (no result: mHTT-CaM PPI inh)

Screening data (PubChem BioAssay)
